Experimental data as given in the supplement of paper PMC10849652.
Of roughly 7,900 targets only a part is listed; those with a hit were picked by preference. About 0.6% of all pairs of compound and target were hits. A number with no mark means an inactive call.

Assays:
Assay in all cases: log2 fold change, soluble protein after heating vs DMSO (PISA); higher = thermal stabilisation; K562 cells, 10 uM, 30 min; active = over 0.2 and 3.5 SD of the protein, either way, in both replicates (recomputed)
[1] = compound: CS(=O)(=O)c1ccc(-c2cnc(N)c(C(=O)Nc3ccccc3)n2)cc1
In short: (§1)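 K562 cells at 2×10^6 cells/mL were treated with 10 μM compound for 30 min. Aliquots were heated for 3 min across 48°C-58°C, pooled, and extracted in PBS with 0.5% NP-40 at 4°C; soluble protein was the supernatant after 21,000xg for 90 min. Soluble protein was quantified by TMTpro 16plex LC-MS/MS with channel sums equalised, and reported as log2 fold change in thermal stability against DMSO controls, with values from duplicates.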

crizotinib = compound: C[C@@H](Oc1cc(-c2cnn(C3CCNCC3)c2)cnc1N)c1c(Cl)ccc(F)c1Cl [crizotinib]
In short: as §1

[2] = compound: C[C@@H]1COCCN1C2=NC(=NC(=C2)C3(CC3)S(=O)(=O)C)C4=C5C=CNC5=CC=C4
In short: as §1

[3] = compound: C[C@H](C1=CC=C(C=C1)C(=O)NC2=C3C=CNC3=NC=C2)N
In short: as §1

duvelisib = compound: C[C@H](Nc1ncnc2nc[nH]c12)c1cc2cccc(Cl)c2c(=O)n1-c1ccccc1 [duvelisib]
In short: as §1

gandotinib = compound: Cc1cc(Nc2cc(CN3CCOCC3)c3nc(C)c(Cc4ccc(Cl)cc4F)n3n2)n[nH]1 [gandotinib]
In short: as §1

tozasertib = compound: Cc1cc(Nc2cc(N3CCN(C)CC3)nc(Sc3ccc(NC(=O)C4CC4)cc3)n2)n[nH]1 [tozasertib]
In short: as §1

[4] = compound: Cc1cc(SCc2sc(-c3ccc(C(F)(F)F)cc3)nc2C)ccc1OCC(=O)O
In short: as §1

doramapimod = compound: Cc1ccc(-n2nc(C(C)(C)C)cc2NC(=O)Nc2ccc(OCCN3CCOCC3)c3ccccc23)cc1 [doramapimod]
In short: as §1

ispinesib = compound: Cc1ccc(C(=O)N(CCCN)[C@@H](c2nc3cc(Cl)ccc3c(=O)n2Cc2ccccc2)C(C)C)cc1 [ispinesib]
In short: as §1

bafetinib = compound: Cc1ccc(NC(=O)c2ccc(CN3CC[C@H](N(C)C)C3)c(C(F)(F)F)c2)cc1Nc1nccc(-c2cncnc2)n1 [bafetinib]
In short: as §1

[5] = compound: Cc1cccc(CC(=O)N2CCc3c2ccc(-c2cn(C)c4ncnc(N)c24)c3F)n1
In short: as §1

nilotinib = compound: Cc1cn(-c2cc(NC(=O)c3ccc(C)c(Nc4nccc(-c5cccnc5)n4)c3)cc(C(F)(F)F)c2)cn1 [nilotinib]
In short: as §1

[6] = compound: Cc1nc(Nc2n[nH]c3c2CN(C(=O)N[C@H](CN(C)C)c2ccccc2)C3(C)C)c2sccc2n1
In short: as §1

dasatinib = compound: Cc1nc(Nc2ncc(C(=O)Nc3c(C)cccc3Cl)s2)cc(N2CCN(CCO)CC2)n1 [dasatinib]
In short: as §1

[7] = compound: Cc1ncc(-c2ccnc(Nc3ccc(S(C)(=O)=O)cc3)n2)n1C(C)C
In short: as §1

[8] = compound: Cn1cc(-c2ccc3c(c2)CCN3C(=O)Cc2cccc(C(F)(F)F)c2)c2c(N)ncnc21
In short: as §1

[9] = compound: Cn1cc(-c2ccc3nnc(C(F)(F)c4ccc5ncccc5c4)n3n2)cn1
In short: as §1

tipifarnib = compound: Cn1cncc1[C@@](N)(c1ccc(Cl)cc1)c1ccc2c(c1)c(-c1cccc(Cl)c1)cc(=O)n2C [tipifarnib]
In short: as §1

mubritinib = compound: FC(F)(F)c1ccc(/C=C/c2nc(COc3ccc(CCCCn4ccnn4)cc3)co2)cc1 [mubritinib]
In short: as §1

UniProt Q8NCF5, sequence (Q8NCF5 whole entry, looked up): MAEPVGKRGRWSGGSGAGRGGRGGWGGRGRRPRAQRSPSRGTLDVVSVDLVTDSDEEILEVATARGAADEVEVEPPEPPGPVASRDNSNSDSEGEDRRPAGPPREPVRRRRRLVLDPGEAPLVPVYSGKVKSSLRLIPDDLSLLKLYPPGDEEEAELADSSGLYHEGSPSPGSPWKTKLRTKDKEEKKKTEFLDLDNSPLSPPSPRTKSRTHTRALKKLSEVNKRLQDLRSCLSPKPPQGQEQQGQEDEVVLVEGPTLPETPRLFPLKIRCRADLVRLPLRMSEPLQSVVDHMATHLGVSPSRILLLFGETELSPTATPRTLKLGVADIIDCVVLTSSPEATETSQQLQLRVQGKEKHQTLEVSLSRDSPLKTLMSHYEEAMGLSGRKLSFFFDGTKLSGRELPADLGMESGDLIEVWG
UniProt P55786, sequence (P55786 whole entry, looked up): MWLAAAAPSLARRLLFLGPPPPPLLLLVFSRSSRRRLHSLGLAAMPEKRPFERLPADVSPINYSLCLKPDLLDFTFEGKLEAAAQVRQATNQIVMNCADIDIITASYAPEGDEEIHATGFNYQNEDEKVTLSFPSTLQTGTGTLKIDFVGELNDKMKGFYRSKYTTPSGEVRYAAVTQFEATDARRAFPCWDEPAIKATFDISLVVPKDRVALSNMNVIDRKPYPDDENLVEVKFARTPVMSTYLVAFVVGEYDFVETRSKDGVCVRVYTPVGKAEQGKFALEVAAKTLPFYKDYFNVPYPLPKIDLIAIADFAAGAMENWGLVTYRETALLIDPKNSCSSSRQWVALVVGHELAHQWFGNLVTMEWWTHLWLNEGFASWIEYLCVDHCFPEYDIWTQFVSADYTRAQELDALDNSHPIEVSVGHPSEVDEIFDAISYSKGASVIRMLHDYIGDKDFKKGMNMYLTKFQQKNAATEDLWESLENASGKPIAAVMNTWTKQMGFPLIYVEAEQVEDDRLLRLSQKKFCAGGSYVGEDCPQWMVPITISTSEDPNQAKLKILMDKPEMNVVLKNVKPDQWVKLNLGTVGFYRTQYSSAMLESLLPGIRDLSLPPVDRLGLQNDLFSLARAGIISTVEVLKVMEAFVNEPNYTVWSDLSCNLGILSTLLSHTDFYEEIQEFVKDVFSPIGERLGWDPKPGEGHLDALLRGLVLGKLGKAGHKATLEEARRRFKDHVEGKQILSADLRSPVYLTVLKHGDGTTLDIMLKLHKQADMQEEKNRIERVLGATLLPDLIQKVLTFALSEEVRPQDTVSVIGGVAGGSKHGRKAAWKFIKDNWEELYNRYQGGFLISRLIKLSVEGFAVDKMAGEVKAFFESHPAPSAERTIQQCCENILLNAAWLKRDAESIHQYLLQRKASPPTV
UniProt O43181, sequence (O43181 whole entry, looked up): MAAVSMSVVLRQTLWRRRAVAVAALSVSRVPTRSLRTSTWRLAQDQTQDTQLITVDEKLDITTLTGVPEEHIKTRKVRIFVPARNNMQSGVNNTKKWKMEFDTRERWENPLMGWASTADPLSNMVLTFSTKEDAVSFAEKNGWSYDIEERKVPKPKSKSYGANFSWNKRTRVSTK
UniProt Q9H3P2, sequence (Q9H3P2 whole entry, looked up): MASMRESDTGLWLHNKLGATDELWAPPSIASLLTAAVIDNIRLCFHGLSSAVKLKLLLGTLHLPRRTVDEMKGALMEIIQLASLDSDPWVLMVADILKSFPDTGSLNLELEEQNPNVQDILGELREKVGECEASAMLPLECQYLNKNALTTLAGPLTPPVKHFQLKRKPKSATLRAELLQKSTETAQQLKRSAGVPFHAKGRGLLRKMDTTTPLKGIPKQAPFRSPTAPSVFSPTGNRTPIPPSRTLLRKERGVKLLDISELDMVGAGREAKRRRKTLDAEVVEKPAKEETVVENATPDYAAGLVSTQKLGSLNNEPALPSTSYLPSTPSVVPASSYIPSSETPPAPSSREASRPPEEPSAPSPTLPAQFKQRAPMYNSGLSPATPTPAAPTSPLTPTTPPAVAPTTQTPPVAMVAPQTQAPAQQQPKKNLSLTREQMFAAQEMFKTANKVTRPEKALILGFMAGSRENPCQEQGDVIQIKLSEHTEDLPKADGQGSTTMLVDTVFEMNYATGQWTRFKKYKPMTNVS
UniProt Q96BN8, sequence (Q96BN8 whole entry, looked up): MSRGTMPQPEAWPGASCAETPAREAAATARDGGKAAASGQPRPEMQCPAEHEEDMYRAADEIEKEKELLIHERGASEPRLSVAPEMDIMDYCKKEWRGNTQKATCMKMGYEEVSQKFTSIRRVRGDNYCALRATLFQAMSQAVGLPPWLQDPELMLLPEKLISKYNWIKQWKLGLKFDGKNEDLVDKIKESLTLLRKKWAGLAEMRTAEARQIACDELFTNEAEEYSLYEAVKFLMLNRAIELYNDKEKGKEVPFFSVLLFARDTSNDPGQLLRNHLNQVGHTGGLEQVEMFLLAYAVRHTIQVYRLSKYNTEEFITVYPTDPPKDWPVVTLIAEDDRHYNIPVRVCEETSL

Work on NOP53 (UniProt Q9NZM5) yielded a log2 fold change [1] of -0.116, a log2 fold change (crizotinib) of 0.029 and a log2 fold change [2] of -0.019. The log2 fold change [3] was 0.638, the log2 fold change (duvelisib) was -0.335 and the log2 fold change (gandotinib) was 0.377. It also gave a log2 fold change (tozasertib) of 0.147, a log2 fold change [4] of -0.027 and a log2 fold change (doramapimod) of 0.277. It also gave a log2 fold change (ispinesib) of 0.015, a log2 fold change (bafetinib) of 0.189 and a log2 fold change [5] of 0.059. For the same target, the log2 fold change (nilotinib) was 0.039, the log2 fold change [6] was 0.217 and the log2 fold change (dasatinib) was 0.147. For the same target, the log2 fold change [7] was 0.027, the log2 fold change [8] was -0.339 and the log2 fold change [9] was -0.178. It also gave a log2 fold change (tipifarnib) of 0.161 and a log2 fold change (mubritinib) of -0.202.

In the case of NFATC2IP (UniProt Q8NCF5), the log2 fold change [1] is reported as 0.014, the log2 fold change (crizotinib) is reported as 0.023 and the log2 fold change [2] is reported as 0.195. The log2 fold change [3] was -0.009, the log2 fold change (duvelisib) was 0.121 and the log2 fold change (gandotinib) was 0.011. For the same target, the log2 fold change (tozasertib) was 0.03, the log2 fold change [4] was 0.045 and the log2 fold change (doramapimod) was -0.03. The log2 fold change (ispinesib) was 0.024, the log2 fold change (bafetinib) was 0.065 and the log2 fold change [5] was -0.029. It also gave a log2 fold change (nilotinib) of 0.001, a log2 fold change [6] of -0.153 and a log2 fold change (dasatinib) of -0.096. For the same target, the log2 fold change [7] was -0.146, the log2 fold change [8] was 0.097 and the log2 fold change [9] was 0.049. The log2 fold change (tipifarnib) was -0.003 and the log2 fold change (mubritinib) was 0.051.

For NDUFS4 (UniProt O43181), the log2 fold change [1] was -0.035, the log2 fold change (crizotinib) was -0.089 and the log2 fold change [2] was -0.027. The log2 fold change [3] was 0.086, the log2 fold change (duvelisib) was -0.086 and the log2 fold change (gandotinib) was 0.164. It also gave a log2 fold change (tozasertib) of -0.098, a log2 fold change [4] of -0.058 and a log2 fold change (doramapimod) of 0.018. For the same target, the log2 fold change (ispinesib) was -0.216, the log2 fold change (bafetinib) was -0.083 and the log2 fold change [5] was 0.017. It also gave a log2 fold change (nilotinib) of 0.039, a log2 fold change [6] of 0.015 and a log2 fold change (dasatinib) of 0.087. The log2 fold change [7] was -0.047, the log2 fold change [8] was 0.025 and the log2 fold change [9] was -0.049. For the same target, the log2 fold change (tipifarnib) was 0.202 and the log2 fold change (mubritinib) was 0.058.

OTULIN (UniProt Q96BN8) gave a log2 fold change [1] of -0.099, a log2 fold change (crizotinib) of -0.079 and a log2 fold change [2] of 0.04. It also gave a log2 fold change [3] of 0.036, a log2 fold change (duvelisib) of -0.027 and a log2 fold change (gandotinib) of -0.088. It also gave a log2 fold change (tozasertib) of 0.098, a log2 fold change [4] of 0.073 and a log2 fold change (doramapimod) of -0.095. For the same target, the log2 fold change (ispinesib) was -0.208, the log2 fold change (bafetinib) was -0.039 and the log2 fold change [5] was 0.066. For the same target, the log2 fold change (nilotinib) was -0.091, the log2 fold change [6] was -0.124 and the log2 fold change (dasatinib) was -0.169. For the same target, the log2 fold change [7] was 0.033, the log2 fold change [8] was -0.051 and the log2 fold change [9] was 0.235. For the same target, the log2 fold change (tipifarnib) was -0.081 and the log2 fold change (mubritinib) was 0.152.

NPEPPS (UniProt P55786) showed a log2 fold change [1] of 0.019, a log2 fold change (crizotinib) of -0.14 and a log2 fold change [2] of 0.122. The log2 fold change [3] was -0.039, the log2 fold change (duvelisib) was 0.063 and the log2 fold change (gandotinib) was -0.03. For the same target, the log2 fold change (tozasertib) was -0.066, the log2 fold change [4] was -0.012 and the log2 fold change (doramapimod) was 0.013. The log2 fold change (ispinesib) was 0.082, the log2 fold change (bafetinib) was 0.031 and the log2 fold change [5] was 0.011. The log2 fold change (nilotinib) was 0.002, the log2 fold change [6] was 0.121 and the log2 fold change (dasatinib) was -0.083. The log2 fold change [7] was -0.063, the log2 fold change [8] was 0.085 and the log2 fold change [9] was 0.02. For the same target, the log2 fold change (tipifarnib) was -0.032 and the log2 fold change (mubritinib) was 0.102.

MRPS2 (UniProt Q9Y399) showed a log2 fold change [1] of -0.043, a log2 fold change (crizotinib) of 0.078 and a log2 fold change [2] of 0.032. The log2 fold change [3] was 0.048, the log2 fold change (duvelisib) was -0.003 and the log2 fold change (gandotinib) was -0.117. For the same target, the log2 fold change (tozasertib) was 0.027, the log2 fold change [4] was 0.022 and the log2 fold change (doramapimod) was -0.049. For the same target, the log2 fold change (ispinesib) was -0.352 (active), the log2 fold change (bafetinib) was 0.191 and the log2 fold change [5] was 0.175. The log2 fold change (nilotinib) was -0.119, the log2 fold change [6] was 0.019 and the log2 fold change (dasatinib) was -0.026. The log2 fold change [7] was -0.062, the log2 fold change [8] was 0.043 and the log2 fold change [9] was 0.035. The log2 fold change (tipifarnib) was -0.074 and the log2 fold change (mubritinib) was 0.14.

With NELFA (UniProt Q9H3P2) the log2 fold change [1] was -0.01, the log2 fold change (crizotinib) was 0.082 and the log2 fold change [2] was 0.198. For the same target, the log2 fold change [3] was -0.011, the log2 fold change (duvelisib) was 0.118 and the log2 fold change (gandotinib) was 0.004. For the same target, the log2 fold change (tozasertib) was 0.142, the log2 fold change [4] was 0.234 and the log2 fold change (doramapimod) was -0.014. For the same target, the log2 fold change (ispinesib) was -0.068, the log2 fold change (bafetinib) was -0.145 and the log2 fold change [5] was 0.027. It also gave a log2 fold change (nilotinib) of 0.032, a log2 fold change [6] of -0.311 and a log2 fold change (dasatinib) of -0.112. The log2 fold change [7] was -0.152, the log2 fold change [8] was 0.015 and the log2 fold change [9] was 0.018. The log2 fold change (tipifarnib) was -0.141 and the log2 fold change (mubritinib) was -0.034.

In the case of NA, A0A0B4J2A0, the log2 fold change [1] is reported as -0.087, the log2 fold change (crizotinib) is reported as -0.18 and the log2 fold change [2] is reported as 0.093. It also gave a log2 fold change [3] of 0.06, a log2 fold change (duvelisib) of 0.071 and a log2 fold change (gandotinib) of -0.087. For the same target, the log2 fold change (tozasertib) was -0.061, the log2 fold change [4] was 0.061 and the log2 fold change (doramapimod) was -0.049. For the same target, the log2 fold change (ispinesib) was -0.121, the log2 fold change (bafetinib) was -0.066 and the log2 fold change [5] was 0.024. It also gave a log2 fold change (nilotinib) of 0.035, a log2 fold change [6] of -0.024 and a log2 fold change (dasatinib) of -0.111. For the same target, the log2 fold change [7] was 0.006, the log2 fold change [8] was 0.025 and the log2 fold change [9] was -0.015. It also gave a log2 fold change (tipifarnib) of 0.007 and a log2 fold change (mubritinib) of -0.011.
